# Experimental data published in PubChem BioAssay (NCATS).
# Results filed as inconclusive are left out. Where a call stands in place of a potency, no number is given. Active and inactive are the calls of the source. Calls come from the whole dose curve; as a rule, active = well fitted curve in the direction sought with a large enough effect; inconclusive = small, poorly fitted or top-dose-only effect, or another doubt; inactive = no such curve, though single readings can be large; an effect the other way counts as inactive or inconclusive.
# Columns and labels:
# [1] = qHTS of pediatric cancer cell lines to identify multiple opportunities for drug repurposing: Primary screen for NB1643 cells (AID 1347099); conditions: NB1643 neuroblastoma viability, CellTiter-Glo luminescence, 48 h; series mostly up to 46 µM; note: nearly all actives have a fitted effect of over 50% in size
# In short: (§1)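 500-1,000 cells/well; 5 h pre-incubation 37 °C/5% CO2; compound pinned; 48 h; CellTiter-Glo, 15 min RT; luminescence. MIPE 11-pt from 0.78 nM, NPC 8-pt from 0.59 nM final. Bortezomib 2.3 µM final as positive control.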
# [2] = qHTS of pediatric cancer cell lines to identify multiple opportunities for drug repurposing: Primary screen for LAN-5 cells (AID 1347100); conditions: LAN-5 neuroblastoma viability, CellTiter-Glo luminescence, 48 h; series mostly up to 46 µM; note: potency is the fitted concentration of half-maximal effect
# In short: (§2)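 Cells (500-1,000/well) in growth media were settled 5 h at 37 degrees C, then given compounds for 48 h. Viability was read as CellTiter-Glo luminescence. Primary runs used MIPE at 11 points (0.78 nM-46 µM) and NPC at 8 points (0.59 nM-46 µM); follow-ups used 11 points.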
# [3] = qHTS of pediatric cancer cell lines to identify multiple opportunities for drug repurposing: Primary screen for BT-12 cells (AID 1347101); conditions: BT-12 viability, CellTiter-Glo luminescence, 48 h; series mostly up to 57.3 µM; note: nearly all actives have a fitted effect of over 25% in size; note: potency is the fitted concentration of half-maximal effect
# In short: (§3)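 Cells (500-1,000/well) rested 5 h, then received compounds for 48 h; metabolically active cells were measured by CellTiter-Glo luminescence. Final concentrations spanned up to 46 µM (MIPE, 11-point) or 0.59 nM-46 µM (NPC, 8-point) in primary screens, 11-point in follow-ups.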
# [4] = qHTS of pediatric cancer cell lines to identify multiple opportunities for drug repurposing: Primary screen for Rh18 cells (AID 1347102); conditions: Rh18 rhabdomyosarcoma viability, CellTiter-Glo luminescence, 48 h; series mostly up to 46 µM; note: nearly all actives have a fitted effect of over 65% in size; note: potency is the fitted concentration of half-maximal effect
# In short: as §2
# [5] = qHTS of pediatric cancer cell lines to identify multiple opportunities for drug repurposing: Primary screen for RD cells (AID 1347104); conditions: RD rhabdomyosarcoma viability, CellTiter-Glo luminescence, 48 h; series mostly up to 46 µM; note: nearly all actives have a fitted effect of over 55% in size; note: potency is the fitted concentration of half-maximal effect
# In short: as §1
# [6] = qHTS of pediatric cancer cell lines to identify multiple opportunities for drug repurposing: Primary screen for MG 63 (6-TG R) cells (AID 1347105); conditions: MG 63 (6-TG R) viability, CellTiter-Glo, 48 h; series mostly up to 46 µM; note: nearly all actives have a fitted effect of over 50% in size; note: potency is the fitted concentration of half-maximal effect
# In short: as §1
# [7] = qHTS of pediatric cancer cell lines to identify multiple opportunities for drug repurposing: Primary screen for control Hh wild type fibroblast cells (AID 1347106); conditions: Hh wild-type fibroblast viability, CellTiter-Glo luminescence, 48 h; series mostly up to 46 µM;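 note: a drop in luminescence marks cytotoxicity and a rise apparent proliferation; nearly all actives have a fitted effect of over 55% in size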
# In short: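 Viability after 48 h compound treatment at 37C, 500-1,000 cells/well, read as ATP luminescence with CellTiter-Glo. Primary screens used 11-point (MIPE, 0.78 nM-46 µM) or 8-point (NPC, 0.59 nM-46 µM) final concentrations; follow-up screens used 11-point dilutions.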
# [8] = qHTS of pediatric cancer cell lines to identify multiple opportunities for drug repurposing: Primary screen for Rh30 cells (AID 1347107); conditions: Rh30 rhabdomyosarcoma viability, CellTiter-Glo luminescence, 48 h; series mostly up to 46 µM; note: nearly all actives have a fitted effect of over 75% in size
# In short: as §2
# [9] = qHTS of pediatric cancer cell lines to identify multiple opportunities for drug repurposing: Primary screen for SK-N-SH cells (AID 1347098); conditions: SK-N-SH viability, CellTiter-Glo luminescence, 48 h; series mostly up to 57 µM; note: nearly all actives have a fitted effect of over 65% in size; note: potency is the fitted concentration of half-maximal effect
# In short: as §3
# [10] = qHTS of pediatric cancer cell lines to identify multiple opportunities for drug repurposing: Primary screen for OHS-50 cells (AID 1347103); conditions: OHS-50 osteosarcoma viability, CellTiter-Glo luminescence, 48 h; series mostly up to 57.3 µM; note: nearly all actives have a fitted effect of over 40% in size; note: potency is the fitted concentration of half-maximal effect
# In short: as §3
SMILES,Potency [1],Potency [2],Potency [3],Potency [4],Potency [5],Potency [6],Potency [7],Potency [8],Potency [9],Potency [10]
CCC(=O)OC1(c2ccccc2)CCN(C)CC1,inactive,inactive,inactive,inactive,inactive,inactive,inactive,inactive,,
C[C@]12Cc3nonc3C[C@@H]1CC[C@@H]1[C@@H]2CC[C@@]2(C)[C@H]1CC[C@]2(C)O,,,,inactive,,inactive,inactive,inactive,inactive,15.5 µM (active)
Oc1ccc2[nH]cc(CCCCN3CC=C(c4ccccc4)CC3)c2c1,,11.9 µM (active),15.5 µM (active),,,inactive,inactive,inactive,,27.6 µM (active)
CC#C[C@]1(O)CC[C@H]2[C@@H]3C[C@H](C)C4=CC(=O)CC[C@]4(C)[C@H]3CC[C@@]21C,,,,,inactive,inactive,inactive,inactive,inactive,19.5 µM (active)
CCC(OC(C)=O)C(CC(C)NC)(c1ccccc1)c1ccccc1 (configuration not stated),,43.7 µM (active),35.9 µM (active),39 µM (active),27.6 µM (active),,inactive,,,28.5 µM (active)
CC(CC(C#N)(c1ccccc1)c1ccccc1)N(C)C (configuration not stated),inactive,inactive,,inactive,54.5 µM (active),,inactive,inactive,,28.2 µM (active)
C[N+]1(C)[C@@H]2CC[C@H]1CC(OC(=O)C(CO)c1ccccc1)C2 (some centres not stated),inactive,inactive,inactive,inactive,inactive,inactive,inactive,inactive,,inactive
Clc1ccc(CO/N=C(\Cn2ccnc2)c2ccc(Cl)cc2Cl)c(Cl)c1,inactive,23.7 µM (active),,,,,inactive,inactive,,
CC[C@H](O)C(C[C@H](C)N(C)C)(c1ccccc1)c1ccccc1,inactive,inactive,inactive,inactive,,,inactive,,,inactive
c1ccc2nc(N3CCNCC3)ccc2c1,,inactive,inactive,inactive,inactive,inactive,inactive,inactive,,inactive
Nc1ccc(Cl)cc1C(=O)c1ccccc1F,inactive,inactive,inactive,inactive,inactive,,inactive,inactive,,
C[C@H](CN1CCOCC1)C(C(=O)N1CCCC1)(c1ccccc1)c1ccccc1,,,,,,,inactive,,,43.4 µM (active)
CC1COC2(c3ccccc3Cl)c3cc(Cl)ccc3NC(=O)CN12 (configuration not stated),inactive,6.68 µM (active),,inactive,inactive,inactive,inactive,inactive,,
CN1CCC(N(Cc2ccccc2)c2ccccc2)CC1,inactive,inactive,inactive,inactive,,inactive,inactive,inactive,,
CC[C@H]1C[C@H]2[C@@H]3CCC4=CC(=O)CC[C@@H]4[C@H]3CC[C@]2(C)[C@H]1O,,inactive,,inactive,inactive,inactive,inactive,,,
O=C(CBr)Nc1ccc(Cl)cc1C(=O)c1ccccc1F,inactive,inactive,inactive,inactive,inactive,inactive,inactive,inactive,,
CCC(=O)O[C@H]1CC[C@H]2[C@@H]3CCC4=CC(=O)CC[C@]4(C)[C@H]3CC[C@]12C,inactive,,inactive,inactive,inactive,inactive,inactive,inactive,,
CN1[C@@H]2CC[C@H]1CC(OC(=O)c1cc(Cl)cc(Cl)c1)C2 (some centres not stated),,,inactive,inactive,,inactive,inactive,inactive,,
Clc1ccc(C(OCCN2CCCCC2)c2ccccc2)cc1 (configuration not stated),inactive,inactive,,inactive,,inactive,inactive,inactive,,19.5 µM (active)
CC[C@]1(O)CC[C@H]2[C@@H]3CCC4=CCCC[C@@H]4[C@H]3CC[C@@]21C,inactive,inactive,,,inactive,,inactive,inactive,,

SMILES,Potency [1],Potency [2],Potency [3],Potency [4],Potency [5],Potency [6],Potency [7],Potency [8],Potency [9],Potency [10]
CCO[C@H]1O[C@@H]2OC3(C)CC[C@H]4[C@H](C)CC[C@@H]([C@H]1C)[C@@]24OO3,inactive,,,inactive,,inactive,inactive,inactive,,13.8 µM (active)
Clc1ccc(CSC(Cn2ccnc2)c2ccc(Cl)cc2Cl)cc1 (configuration not stated),,,,,23.7 µM (active),,inactive,,34.4 µM (active),27.6 µM (active)
C[C@H](N)[C@H](O)c1ccc(O)c(O)c1,inactive,26.6 µM (active),inactive,inactive,inactive,inactive,inactive,inactive,,inactive
Nc1ccc(N)cc1,inactive,,inactive,inactive,inactive,inactive,inactive,inactive,,inactive
C#C[C@]1(O)CC[C@H]2[C@@H]3CCC4=CC(=O)CCC4=C3C=C[C@@]21CC,,inactive,,,,inactive,inactive,,,
N#Cc1nn(-c2c(Cl)cc(C(F)(F)F)cc2Cl)c(N)c1S(=O)C(F)(F)F (configuration not stated),,,12.3 µM (active),inactive,,,inactive,inactive,,24.6 µM (active)
C[C@]12CC[C@H]3[C@@H](CCC4=CC(=O)CC[C@@H]43)[C@@H]1CC[C@@H]2O,inactive,inactive,inactive,inactive,inactive,inactive,inactive,inactive,,
O=C(N[C@@H]1N=C(c2ccccc2F)c2cccc3c2N(CC3)C1=O)c1cc2ccccc2[nH]1,inactive,inactive,inactive,inactive,inactive,,inactive,inactive,,inactive
CC(C(O)c1ccccc1)N(C)C/C=C/c1ccccc1 (configuration not stated),inactive,inactive,inactive,inactive,inactive,inactive,inactive,inactive,,
COc1cc(CC(C)N)c(OC)cc1Br (configuration not stated),inactive,,,inactive,,17.9 µM (active),,inactive,,
CCC(=O)C(CCN(C)C)(c1ccccc1)c1ccccc1,,inactive,,,inactive,inactive,inactive,inactive,,
O=C1NCN(c2ccccc2)C12CCN(CCCOc1ccc(F)cc1)CC2,inactive,inactive,11 µM (active),,,inactive,inactive,inactive,,27.6 µM (active)
Cc1nnc2n1-c1sc(CCc3ccc(CC(C)C)cc3)cc1C(c1ccccc1Cl)=NC2C (configuration not stated),,23.7 µM (active),11 µM (active),,,,inactive,inactive,,21.9 µM (active)
Oc1ccc([C@H]2CNCc3c2ccc(O)c3O)cc1O,,,inactive,,inactive,,inactive,inactive,,inactive
CCc1cc(OC)c(C[C@H](C)N)cc1OC,,inactive,,inactive,,inactive,inactive,inactive,,inactive
CN1CCc2cc(Cl)c(O)cc2[C@H]2c3ccccc3CC[C@@H]21,inactive,inactive,inactive,inactive,inactive,inactive,inactive,inactive,,
CN1C2CCC(C)(C)C1CC(OC(=O)C(O)(c1cccs1)c1cccs1)C2 (configuration not stated),inactive,inactive,inactive,inactive,inactive,inactive,inactive,inactive,,
O=C(CCl)c1ccc(Cl)cc1Cl,,16.8 µM (active),,inactive,,,inactive,inactive,,
CC(=O)OC1(c2ccccc2)CCN(CCc2ccccc2)CC1,inactive,,,,62.3 µM (active),inactive,inactive,,,32.4 µM (active)
